The source of these data is ChEMBL document CHEMBL4296182, “CO-ADD screening of NIH NCI Diversity Set V”.

For part of these data: Measured potencies and affinities stand elsewhere.

The subject of one assay is Staphylococcus aureus. Kind of assay: Antibacterial activity against Staphylococcus aureus MRSA ATCC 43300 (CO-ADD:GP_020); MIC in CAMBH media using NBS plates, by Resazurin F(560/590). The assay is classed as functional. The note with it: Concentration 20 uM, ASSAY_TEST Inhibition of Bacterial Growth, detection method Resazurin, Fluorescence (ex560/em590), MEDIA CAMHB, plate type 384well, CORNING #3640, time 18 hr.

The next assay concerns Acinetobacter baumannii. The assay is described as follows: Antibacterial activity against Acinetobacter baumannii ATCC 19606 (CO-ADD:GN_034); MIC in CAMBH media using NBS plates, by Resazurin F(560/590). The conditions noted are these: Concentration 20 uM, ASSAY_TEST Inhibition of Bacterial Growth, detection method Resazurin, Fluorescence (ex560/em590), MEDIA CAMHB, plate type 384well, CORNING #3640, time 18 hr. The assay is classed as functional.

The test system of a further assay is Escherichia coli. Kind of assay: Antibacterial activity against Escherichia coli ATCC 25922 (CO-ADD:GN_001); MIC in CAMBH media using NBS plates, by Resazurin F(560/590). Type of assay: functional. The note with it: Concentration 20 uM, ASSAY_TEST Inhibition of Bacterial Growth, detection method Resazurin, Fluorescence (ex560/em590), MEDIA CAMHB, plate type 384well, CORNING #3640, time 18 hr.

The subject of another assay is Klebsiella pneumoniae. The note with it: Concentration 20 uM; ASSAY_TEST Inhibition of Bacterial Growth; detection method Absorption (OD600); MEDIA CAMHB; plate type 384well; NBS; CORNING #3640; time 18 hr.
The subject of another assay is Candida albicans. The conditions noted are these: 20 µM.
Another assay relates to Cryptococcus neoformans. The note with it: Concentration 20 uM; ASSAY_TEST Inhibition of Fungal Growth; detection method Resazurin; Absorption (OD600-OD570); plate type 384well; NBS; CORNING #3640.

In the case of `NCC(=O)c1cccc2ccc[n+]([O-])c12`, the Inhibition in the assay with Staphylococcus aureus was 9.77%; in the assay on Acinetobacter baumannii, 5.17%; in the assay with Escherichia coli, 0.84%; in the assay on Klebsiella pneumoniae, 20.91%; with Candida albicans it was 0.31%; in the assay with Cryptococcus neoformans it was -8.51%.
Consider `Nc1ccc(SCc2nc3cccc4c3n2CCC4)cc1`, for which the Inhibition in the assay with Staphylococcus aureus is 3.62%; in the assay with Acinetobacter baumannii, -8.53%; in the assay with Escherichia coli it was 10.5%; with Klebsiella pneumoniae, 16.5%; in the assay with Candida albicans, -0.32%; in the assay on Cryptococcus neoformans it was -14.91%.
`CCC1=C(c2ccc(OC)cc2)CCC(C(=O)O)C1C` (centres undefined): the Inhibition in the assay on Staphylococcus aureus is 20.78%; with Acinetobacter baumannii it was 6.76%; with Escherichia coli, -4.91%; with Klebsiella pneumoniae, 12.8%; in the assay with Candida albicans, 12.4%; in the assay on Cryptococcus neoformans, -6.31%.
With `Sc1ncc2cnccn12`, the Inhibition in the assay on Staphylococcus aureus is -4.23%; with Acinetobacter baumannii, -8.79%; in the assay on Escherichia coli, 10.26%; in the assay with Klebsiella pneumoniae, 3.96%; in the assay on Candida albicans it was 0.86%; in the assay on Cryptococcus neoformans it was -12.71%.
On to `NC(=O)Nc1ccc(Nc2ccccc2)cc1`, for which the Inhibition in the assay with Staphylococcus aureus was 15.79%; in the assay on Acinetobacter baumannii it was -8.02%; with Escherichia coli, 5.39%; in the assay on Klebsiella pneumoniae, 5.31%; in the assay on Candida albicans, 0.18%; in the assay with Cryptococcus neoformans, -3.95%.
Turning to `CSc1nc2cc(S(=O)(=O)N3CCCCC3)ccc2s1`, the Inhibition was 2.12% in the assay with Staphylococcus aureus; 9.92% with Acinetobacter baumannii; -7.83% in the assay with Escherichia coli; 10.24% with Klebsiella pneumoniae; 7.84% in the assay with Candida albicans; 2.72% with Cryptococcus neoformans.
Consider `O=C(O)CSc1ccc(NC(=O)Nc2ccccc2F)cc1`, for which the Inhibition in the assay with Staphylococcus aureus is 18.21%; in the assay with Acinetobacter baumannii it was 6.88%; in the assay on Escherichia coli, 2.53%; in the assay with Klebsiella pneumoniae, 17.8%; in the assay with Candida albicans, -1.57%; in the assay with Cryptococcus neoformans it was -6.03%.
Turning to `OC1(Cc2ccccc2)CCNCC1`, the Inhibition was 8.09% with Staphylococcus aureus; -10.57% in the assay with Acinetobacter baumannii; 6.88% in the assay on Escherichia coli; 12.17% in the assay with Klebsiella pneumoniae; 7.54% with Candida albicans; -0.07% in the assay with Cryptococcus neoformans.
Regarding `O=c1ccn2c(n1)SC(c1ccccc1)C2` (centres undefined), the Inhibition was 9.54% with Staphylococcus aureus; 7.52% in the assay on Acinetobacter baumannii; 0.87% in the assay with Escherichia coli; 5.49% in the assay with Klebsiella pneumoniae; 4.6% with Candida albicans; -10.89% with Cryptococcus neoformans.
`CCOP(=O)(OCC)/C(C#N)=C/c1ccc([N+](=O)[O-])cc1`: the Inhibition is 10.14% in the assay with Staphylococcus aureus; 12.51% in the assay with Acinetobacter baumannii; 3.05% in the assay on Escherichia coli; 9.62% in the assay with Klebsiella pneumoniae; 0.88% in the assay on Candida albicans; -11.85% in the assay on Cryptococcus neoformans.
Take `COc1ccc(-c2cc3ccccc3[nH]2)cc1`: the Inhibition was 28.13% in the assay with Staphylococcus aureus; -0.84% in the assay on Acinetobacter baumannii; 12.2% in the assay on Escherichia coli; 0.29% in the assay on Klebsiella pneumoniae; -0.93% with Candida albicans; -13.44% in the assay on Cryptococcus neoformans.
In the case of `CC(=O)OCc1cc(-c2nc3ccccc3nc2O)nn1-c1ccc(Cl)cc1`, the Inhibition in the assay with Staphylococcus aureus was 8.25%; with Acinetobacter baumannii it was 12.91%; in the assay with Escherichia coli, -18.97%; in the assay with Klebsiella pneumoniae it was 4.82%; in the assay on Candida albicans, 4.91%; in the assay with Cryptococcus neoformans it was 44.96%.
`CCOC(=O)C(C#N)C(=N)C1C(=O)OC2CCCCC21` (centres undefined): the Inhibition in the assay with Staphylococcus aureus was 5.44%; with Acinetobacter baumannii it was -19.8%; with Escherichia coli, 15.65%; in the assay on Klebsiella pneumoniae it was 4.77%; in the assay on Candida albicans, -2.13%; in the assay on Cryptococcus neoformans, -12.86%.
For the compound `O=C(O)C(Cc1c[nH]c2ccccc12)N1C(=O)c2ccccc2C1=O` (centres undefined), the Inhibition with Staphylococcus aureus was 3.51%; in the assay on Acinetobacter baumannii, 4.73%; with Escherichia coli it was -5.16%; with Klebsiella pneumoniae it was 9.04%; with Candida albicans, 3.93%; with Cryptococcus neoformans, 13.59%.
For the compound `Cc1ccc(NC(=O)N2CCN(C)CC2)cc1NC(=O)N1CCN(C)CC1`, the Inhibition with Staphylococcus aureus is 2.62%; with Acinetobacter baumannii it was 1.03%; in the assay on Escherichia coli it was -22.66%; in the assay with Klebsiella pneumoniae, 4.06%; in the assay with Candida albicans, 0.95%; in the assay on Cryptococcus neoformans it was 29.46%.
Take `O=C(Nc1ccc(Cl)c(Cl)c1)c1ccc(Cl)c(Cl)c1`: the Inhibition was 18.37% with Staphylococcus aureus; 5.32% in the assay on Acinetobacter baumannii; 2.55% with Escherichia coli; 6.19% in the assay with Klebsiella pneumoniae; -2.44% with Candida albicans; -2.12% in the assay with Cryptococcus neoformans.
In the case of `Nc1nc(O)c2nn(-c3ccccc3)nc2n1`, the Inhibition is 7.59% in the assay on Staphylococcus aureus; -13.43% in the assay on Acinetobacter baumannii; 5.48% in the assay on Escherichia coli; 0.39% in the assay on Klebsiella pneumoniae; -3.03% in the assay on Candida albicans; 29.86% in the assay with Cryptococcus neoformans.
Regarding `O=C(Nc1nc2ccccc2s1)Nc1ccc([N+](=O)[O-])cc1Cl`, the Inhibition with Staphylococcus aureus is 3.4%; with Acinetobacter baumannii it was 12.6%; with Escherichia coli, -5.05%; in the assay on Klebsiella pneumoniae it was 8.17%; in the assay with Candida albicans it was 4.63%; in the assay on Cryptococcus neoformans, -2.66%.
On to `CN(C)c1ccc(C(c2ccc(N(C)C)cc2)c2ccc([N+](=O)[O-])cc2)cc1`, for which the Inhibition was 15.85% with Staphylococcus aureus; 11.72% in the assay on Acinetobacter baumannii; -1.1% with Escherichia coli; 17.42% in the assay with Klebsiella pneumoniae; 2.89% in the assay with Candida albicans; -7.55% in the assay with Cryptococcus neoformans.
On to `CCC(C)Oc1nc2c(c(=O)n(C)c(=O)n2C)n1C` (centres undefined), for which the Inhibition in the assay with Staphylococcus aureus was -1.77%; with Acinetobacter baumannii, -5.34%; in the assay on Escherichia coli, 12.06%; with Klebsiella pneumoniae it was 2.01%; with Candida albicans it was 1.02%; in the assay with Cryptococcus neoformans, -11.56%.
Take `COc1cc(-c2ccc(Nc3ccccc3C(=O)O)c(OC)c2)ccc1Nc1ccccc1C(=O)O`: the Inhibition in the assay with Staphylococcus aureus is 0.05%; in the assay on Acinetobacter baumannii it was 8.67%; in the assay on Escherichia coli, 4.59%; with Klebsiella pneumoniae, -0.01%; in the assay with Candida albicans it was -0.13%; with Cryptococcus neoformans, -0.24%.
Take `Cn1cnc([N+](=O)[O-])c1Sc1n[nH]c(N)n1`: the Inhibition in the assay on Staphylococcus aureus is 6.38%; with Acinetobacter baumannii, 14.39%; with Escherichia coli, -1%; with Klebsiella pneumoniae it was 1.75%; in the assay on Candida albicans, -0.83%; in the assay with Cryptococcus neoformans, -4.45%.
Consider `Clc1nnc(NC2CCCCC2)c(Cl)c1Cl`, for which the Inhibition in the assay with Staphylococcus aureus is -0.25%; in the assay on Acinetobacter baumannii it was -5.61%; in the assay on Escherichia coli, 15.05%; with Klebsiella pneumoniae, 1.58%; with Candida albicans, 27.2%; in the assay with Cryptococcus neoformans, -9.26%.
Turning to `CC(=O)[C@@]1(O)[C@H](C)C[C@H]2[C@@H]3C=C(C)C4=Cc5c(cnn5-c5ccccc5)C[C@]4(C)[C@H]3[C@@H](O)C[C@@]21C`, the Inhibition in the assay with Staphylococcus aureus was 3.25%; in the assay on Acinetobacter baumannii, -8.97%; in the assay on Escherichia coli, 7.95%; in the assay on Klebsiella pneumoniae, 0.96%; in the assay on Candida albicans it was 4.25%; with Cryptococcus neoformans it was -3.62%.
